# Assay results reported in PubChem BioAssay (EPA / NIEHS).
# Several values for one entry are separate records, joined by “and”; a condition that tells them apart may be missing. Equal entries are not always repeated. Inconclusive results are not listed. Some compounds were tested as several samples or in several runs, with calls that do not always agree. Activity calls are given as the source filed them. The calls were made as follows: active = hit-call score of the fitted dose curve at least 0.9, where 1 is the maximum; inconclusive = response in the unintended direction; inactive = score below 0.9.
# Molecular target: Peroxisome proliferator-activated receptor gamma (Homo sapiens) (UniProt P37231)
# Experiment: ATG_PPARg_TRANS: Attagene TRANS-FACTORIAL HepG2 Assay for human Peroxisome Proliferator-activated Receptor-gamma (PPARg) (AID 2283007)
# Description: ATG_TRANS is a cell-based, multiplexed-readout assay that uses HepG2, a human liver cell line, with measurements taken at 24 hours after chemical dosing in a 24-well plate.ATG_PPARg_TRANS is one of 30 assay component(s) measured or calculated from the ATG_TRANS assay. It is designed to make measurements of mRNA induction, a form of inducible reporter, as detected with fluorescence intensity signals by Reverse transcription polymerase chain reaction (RT-PCR) and Capillary electrophoresis technology.Data from the assay component ATG_PPARg_TRANS was analyzed into 1 assay endpoint. This assay endpoint, ATG_PPARg_TRANS, was analyzed in the positive analysis fitting direction relative to DMSO as the negative control and baseline of activity. Using a type of inducible reporter, measures of mRNA for gain-of-signal activity can be used to understand the reporter gene at the transcription factor-level as they relate to the gene PPARG. Furthermore, this assay endpoint can be referred to as a primary readout, because this assay has produced multiple assay endpoints where this one serves a reporter gene function. To generalize the intended target to other relatable targets, this assay endpoint is annotated to the nuclear receptor intended target family, where the subfamily is non-steroidal.
# Human liver HepG2 cells are transiently transfected with multiple reporter transcription units (MRTUs) in 6-well plates using FuGene 6 reagent (Roche; 3 ml FuGene/1 mg DNA). The MRTU constructs are regulated by a cis-regulating element (promoter). […] A major difference between the CIS and TRANS system is that in CIS activities of endogenous TFs are measured, whereas the TRANS assay evaluates changes in activities of exogenous, chimeric NR-Gal4 proteins. […] At the end of 24 hour incubation, total RNA was isolated using TriZol reagent (Invitrogen). The isolated RNA is then reverse-transcribed using oligo(dT) primer and Mo-MLV reverse transcriptase (Invitrogen) with DNAse I (Ambion) treatment for 30 min. The one-tenth of the produced cDNA was amplified by PCR using Taq DNA polymerase (Invitrogen) and two reporter sequence-specific primers. The PCR products were fluorescently labeled by primer extension with 6-arboxyfluorescein (6-FAM) 5'-labeled reporter sequence-specific primer (2 min at 95 C, 20 s at 68 C and 10 min at 72 C) and these products were digested with 5U of HpaI (New England Biolabs) for 2h at 37 C. The fragments were purified using Qiaquick PCR columns (Qiagen), analyzed on an ABI 3130xL genetic analyzer (Applied Biosystems) with peak positions identified by using a set of X-rhodamine (ROX)-labeled MapMarker1000 molecular weight standards (BioVentures). The raw capillary electrophoresis data was processed using Attagraph software (Attagene).
# Sequence of Peroxisome proliferator-activated receptor gamma (Homo sapiens) (P37231 whole entry, looked up): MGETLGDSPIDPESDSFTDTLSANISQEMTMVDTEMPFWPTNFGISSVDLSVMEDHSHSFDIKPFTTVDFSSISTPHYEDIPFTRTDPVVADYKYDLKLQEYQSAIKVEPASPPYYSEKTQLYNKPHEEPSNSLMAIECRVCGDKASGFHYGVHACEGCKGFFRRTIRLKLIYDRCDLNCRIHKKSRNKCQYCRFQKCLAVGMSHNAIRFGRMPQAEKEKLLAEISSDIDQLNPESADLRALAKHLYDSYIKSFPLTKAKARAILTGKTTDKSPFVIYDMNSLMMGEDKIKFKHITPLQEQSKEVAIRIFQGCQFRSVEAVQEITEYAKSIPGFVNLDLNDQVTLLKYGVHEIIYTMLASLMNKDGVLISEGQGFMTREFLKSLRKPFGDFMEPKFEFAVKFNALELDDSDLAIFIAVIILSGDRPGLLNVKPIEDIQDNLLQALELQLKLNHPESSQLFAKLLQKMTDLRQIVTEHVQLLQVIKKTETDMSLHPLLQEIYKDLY
SMILES,AC50,outcome
COc1ccccc1NC(=O)c1cc2ccccc2cc1O,8.06 µM (active),–
COC(=O)CC(C(C)=O)C(=O)OC (stereo not given),–,inactive
OCC(F)(F)C(F)(F)C(F)(F)C(F)(F)C(F)(F)C(F)(F)C(F)(F)C(F)(F)C(F)(F)C(F)(F)C(F)(F)F,–,inactive
CC(C)[C@@H]1CC[C@@H](C)C[C@H]1O,–,inactive
C=CC(=O)OCC(CO)(COCC(COC(=O)C=C)(COC(=O)C=C)COC(=O)C=C)COC(=O)C=C,–,inactive
C[C@]12CC[C@@H]3c4ccc(O)cc4CC[C@H]3[C@@H]1C[C@@H](O)[C@@H]2O,–,inactive
Cc1cc(Cc2cc(C)cc(C(C)(C)C)c2O)c(O)c(C(C)(C)C)c1,12.6 µM (active),–
COc1ccc(C#N)cc1,–,inactive
Oc1cc2ccccc2cc1O,–,inactive
O=C(O)CCC(F)(F)C(F)(F)C(F)(F)C(F)(F)C(F)(F)F,82.5 µM (active),inactive
CC(O)COc1ccccc1 (stereo not given),–,inactive
COC(O)c1ccccc1 (stereo not given),–,inactive
CCCCCCCCCCCC(=O)O,52.9 µM (active),inactive
NC(=NCCCCCCN=C(N)/N=C(\N)Nc1ccc(Cl)cc1)/N=C(\N)Nc1ccc(Cl)cc1,8.54 µM (active),inactive
CCCCCCCCCCCCCCCC(=O)OC,–,inactive
c1cc[nH]c1,–,inactive
O=C(CC(=O)C(F)(F)C(F)(F)C(F)(F)F)c1cccs1,5.3 µM (active) and 10.5 µM (active),–
CCCCCCCCCCCCOC(=O)c1cc(O)c(O)c(O)c1,20.8 µM (active),–
OCC1CCC(CO)CC1 (stereo not given),–,inactive

SMILES,AC50,outcome
CCCCCC(C)OC(=O)COc1ccc(Cl)c2cccnc12 (stereo not given),34.9 µM (active),–
CCCCCCCC(OC)OC,–,inactive
CCOC(=O)CN[C@@H](C(=O)N1CC[C@H]1C(=O)NCc1ccc(/C(N)=N/O)cc1)C1CCCCC1,–,inactive
FC(OC(F)(F)C(F)(F)C(F)(F)F)C(F)(F)F (stereo not given),–,inactive
CN(C)c1ccc(C(=C2C=CC(=[N+](C)C)C=C2)c2ccccc2)cc1,1.75 µM (active) and 1.45 µM (active),–
Oc1cccc2c(O)cccc12,48.4 µM (active),–
O=S(=O)(O)C(F)(F)C(F)(F)C(F)(F)C(F)(F)C(F)(F)C(F)(F)C(F)(F)C(F)(F)C(F)(F)C(F)(F)F,–,inactive
FC(F)(F)N1C(F)(F)C(F)(F)OC(F)(F)C1(F)F,–,inactive
CCc1cccc(CC)c1N(COC)C(=O)CS(=O)(=O)O,–,inactive
Nc1ccc(O)c(C(=O)O)c1,–,inactive
O=CC(F)(F)C(F)(F)C(F)(F)F,–,inactive
O=C1OC(=O)C(F)(F)C1(F)F,–,inactive
O=C(O)CCC(F)(F)C(F)(F)C(F)(F)C(F)(F)C(F)(F)C(F)(F)F,73.4 µM (active),–
CCC(C)c1nccnc1OC (stereo not given),–,inactive
CCCCCCc1ccc(N)cc1,–,inactive
COC(=O)C(F)(F)C(F)(F)C(F)(F)F,–,inactive
O=C1Cc2ccccc2N1c1c(Cl)cccc1Cl,–,inactive
NS(=O)(=O)O,–,inactive
